Measurements taken from PubChem BioAssay AID588382 (National Center for Advancing Translational Sciences (NCATS), 2011).
Out of some 1,300 compounds screened, about 150 (12%) were called active. Where a call stands in place of a potency, no number is given. About 30% were inconclusive and are not listed. Calls come from the whole dose curve; as a rule, active = well fitted cell-killing curve with a large enough effect; inconclusive = small, poorly fitted or top-dose-only effect, or effect the other way; inactive = flat fitted curve, though single readings scatter. This excerpt belongs to a sample that is enriched for actives.

Assay: qHTS of small molecules that selectively kill Giardia lamblia: Hit Validation in HepG2 cytotox;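 note: compound exposure lasted overnight at 37 deg C; nearly all actives have a fitted effect of over 55% in size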
Conditions: cell viability; Potency: HepG2 cytotoxicity; series mostly up to 38.3 µM
Outline: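 HepG2 cells seeded and incubated overnight at 37 deg C, then 23 nL compound added by pintool and incubated overnight at 37 deg C. Viability read as ATP luminescence with ATPLite after 15 min at room temperature.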
Potency is the fitted concentration of half-maximal effect.

Row | SMILES | Potency
1 | COc1cc(C2CC(=O)Oc3cc(C)c(Cl)c(C)c32)cc(OC)c1OC (stereo unspecified) | inactive
2 | CC(NC(=O)C12CC3CC(CC(C3)C1)C2)C(=O)NN=Cc1ccc([N+](=O)[O-])o1 (stereo unspecified) | inactive
3 | CCN(CC)S(=O)(=O)c1cccc(N=Nc2c(O)c3ccccc3oc2=O)c1 | inactive
4 | Cc1nnc(N/N=C/c2cccs2)[nH]c1=O | 2.07 µM (active)
5 | Cc1ccc(S(=O)(=O)CC(=O)Nc2ncc([N+](=O)[O-])s2)cc1 | inactive
6 | COc1ccc2c(c1)C1OCCC1C(c1ccco1)N2 (stereo unspecified) | 10.4 µM (active)
7 | O=C(Nc1ccc2c(c1)OCCO2)c1cc(-c2ccccn2)nc2ccc(Br)cc12 | inactive
8 | CCCCCCCC(=O)N/N=C/c1ccc([N+](=O)[O-])o1 | inactive
9 | Cc1ccc(C)c(Sc2ccc(NC(=O)CCl)cc2)c1 | inactive
10 | Cc1[nH]n(C2=NCCS2)c(=O)c1N=Nc1cccc(C(F)(F)F)c1 | 4.65 µM (active)
11 | Cc1ccccc1NC(NC(=O)OCCn1c([N+](=O)[O-])cnc1C)C(Cl)(Cl)Cl (stereo unspecified) | inactive
12 | NC(=O)c1ccc(Nc2ccc([N+](=O)[O-])cc2[N+](=O)[O-])cc1 | inactive
13 | COc1ccccc1C1OC2=C(Nc3ccc([N+](=O)[O-])cc3N2)C1=O (stereo unspecified) | inactive
14 | COc1ccc(N2CCCC2)c(NC(=O)c2ccc([N+](=O)[O-])o2)c1 | inactive
15 | O=[N+]([O-])c1ccc(/C=C/C2=NN(c3ccccc3)C(c3ccco3)C2)o1 (stereo unspecified) | inactive
16 | Cc1ccc(S(=O)(=O)N2[C@@H](c3ccc(F)cc3)C(C(=O)O)=CC[C@H]2c2cccc(C)c2)cc1 | inactive
17 | O=C1C(c2ccncc2)=C(O)c2ccccc21 | 5.85 µM (active)
18 | C[C@H]1CN=C(N(C)C)N1CCC1CCCC1 | inactive
19 | COc1ccc(C(=O)COC(=O)c2ccccc2NS(=O)(=O)c2ccc(O)c([N+](=O)[O-])c2)cc1 | inactive
20 | Cc1ncc([N+](=O)[O-])n1CCOC(=O)NC(NCc1ccccc1)C(Cl)(Cl)Cl (stereo unspecified) | inactive
21 | CCN(CC)CCCC(C)Nc1c2ccc(Cl)cc2nc2ccc(OC)cc12 (stereo unspecified) | 4.65 µM (active)
22 | O=C(COc1cccnc1[N+](=O)[O-])Nc1ccc2c(c1)CCC2 | inactive
23 | CS(=O)(=O)N1CCN(c2ccc([N+](=O)[O-])c3cccnc23)CC1 | inactive
24 | O=[N+]([O-])c1c(C(Cl)Cl)nn(-c2ccccc2)c1N1CCOCC1 | inactive

Row | SMILES | Potency
25 | O=C(Nc1cccc2ccccc12)C12CC3CC(C1)CC(n1cnc([N+](=O)[O-])n1)(C3)C2 | inactive
26 | O=C(CSc1ccsc1[N+](=O)[O-])NCCc1ccccc1 | inactive
27 | Cc1ccc(CNC(=O)c2ccc([N+](=O)[O-])o2)cc1 | inactive
28 | COC(=O)Nc1nc2ccc(SC(C)C)cc2[nH]1 | inactive
29 | O=[N+]([O-])c1nn(-c2ccc3c(c2)OCCO3)n(O)c1=NC1CCCCC1 | inactive
30 | C=C1C=C(C)n2ncc(C(=O)Nc3ccc(C)cn3)c2N1 | inactive
31 | Cc1cccc(-n2ncc3c(N4CCCC4)ncnc32)c1 | 2.07 µM (active)
32 | CC(OC(=O)c1ccc([N+](=O)[O-])s1)C(=O)NC1CCCCC1C (stereo unspecified) | inactive
33 | O=[N+]([O-])c1nn(-c2ccc3c(c2)OCCO3)n(O)c1=NCc1ccc(F)cc1 | inactive
34 | COc1ccc(-n2c(C)cc(C(=O)COc3ccc(C)nc3[N+](=O)[O-])c2C)cc1 | inactive
35 | COc1cccc([C@@H]2CC=C(C(=O)O)[C@H](c3ccccc3F)N2S(=O)(=O)c2ccc(C)cc2)c1 | inactive
36 | O=C(CNc1cccc([N+](=O)[O-])c1)N/N=C/c1ccc([N+](=O)[O-])o1 | inactive
37 | COC(=O)Nc1nc2ccc(Sc3ccccc3)cc2[nH]1 | inactive
38 | O=C(/C=C/c1cccc([N+](=O)[O-])c1)c1ccco1 | inactive
39 | O=C(O)c1cc2ccccc2c(N=Nc2cccnc2)c1O | inactive
40 | COc1ccc(-c2nc3c(=O)n(C)c(=O)nc-3n(C)n2)cc1 | 1.85 µM (active)
41 | CC(=O)N1CCN(c2ccc(NC(=O)c3ccc([N+](=O)[O-])o3)cc2Cl)CC1 | 9.27 µM (active)
42 | O=c1[nH]cnc2ccc([N+](=O)[O-])cc12 | inactive
43 | [O-][n+]1c2ccccc2c2n1CCCN=C2c1ccc(Cl)cc1 | inactive
44 | Cc1nc2c(N=Nc3ccccc3F)c(N)nn2c(N)c1C#N | inactive
45 | N#C/C(=C(/O)c1ccc([N+](=O)[O-])o1)c1nc2ccccc2[nH]1 | 3.69 µM (active)
46 | CCCOC(=O)/C(=C\c1ccc([N+](=O)[O-])o1)NC(=O)c1ccccc1 | inactive
47 | Cc1cc2nc(-c3ccc[nH]c3=O)[nH]c2cc1C | 2.33 µM (active)
48 | O=[N+]([O-])c1ccc(CN2CCN(c3ccccc3Cl)CC2)o1 | inactive

Row | SMILES | Potency
49 | Cn1nc(-c2ccc(F)cc2)nc2c(=O)n(C)c(=O)nc1-2 | 2.61 µM (active)
50 | O=[N+]([O-])c1cc(/C=N/Nc2nc(N3CCCCC3)nc(N3CCCCC3)n2)ccc1O | inactive
51 | O=C(Nc1ccc(Cc2ccncc2)cc1)c1ccc([N+](=O)[O-])o1 | 6.56 µM (active)
52 | COc1cc(N=Nc2c(C)n(C)n(-c3ccccc3)c2=O)ccc1N | inactive
53 | CC(=O)c1sc(NC(=O)c2ccc(C)c(C)c2)nc1C | inactive
54 | O=C(CSc1ccsc1[N+](=O)[O-])NCCc1ccc(Cl)cc1 | inactive
55 | CN(Cc1ccccc1)C(=O)c1ccc([N+](=O)[O-])o1 | inactive
56 | CCOC(=O)c1c(C)[nH]c(C)c1S(=O)(=O)N1CCN(c2ccc([N+](=O)[O-])cc2)CC1 | inactive
57 | CC(=O)c1c(COC(=O)c2ccc(F)cc2)nc2ccccc2[n+]1[O-] | inactive
58 | Cc1ccc(S(=O)(=O)N2[C@@H](c3ccc(Cl)cc3)C(C(=O)O)=CC[C@H]2c2cccc(Cl)c2)cc1 | inactive
59 | NS(=O)(=O)c1ccc(Nc2ncccc2[N+](=O)[O-])cc1 | inactive
60 | O=C(Nc1ccc(Cl)cn1)c1ccccc1[N+](=O)[O-] | inactive
61 | CNc1nnc(-c2ccc(N(C)C)cc2)s1 | 4.14 µM (active)
62 | NC(=S)NN=C1CCCCCCCC1 | inactive
63 | O=C(Nc1cccc(Cl)c1N1CCOCC1)c1ccc([N+](=O)[O-])o1 | inactive
64 | CC1=NN(c2nc3ccccc3[nH]2)C(=O)/C1=C/N(C)C | 0.927 µM (active)
65 | O=C(O)C=C(Br)Br | inactive
66 | O=S(=O)(Nc1cc(Sc2cccc3cccnc23)c(O)c2ccccc12)c1ccc(F)cc1 | 4.65 µM (active)
67 | COc1ccc(C(=O)Nc2ccc3[nH]ccc3c2)cc1 | 2.33 µM (active)
68 | CCOC(=O)C1CCN(c2ccc([N+](=O)[O-])c(C(C)=O)c2)CC1 | inactive
69 | Cc1ccc(N=c2c([N+](=O)[O-])nn(-c3ccccc3)n2O)c(C)c1 | inactive
70 | O=C(c1ccco1)N1CCN(Cc2cc(=O)c(OCc3ccc([N+](=O)[O-])cc3)co2)CC1 | inactive
71 | CC(NC(=O)COc1cccnc1[N+](=O)[O-])c1ccc(F)cc1 (stereo unspecified) | inactive
72 | CCOn1c(=O)c(-c2cccc([N+](=O)[O-])c2)[n+]([O-])c2ccccc21 | inactive

Row | SMILES | Potency
73 | CCN(c1ccccc1)S(=O)(=O)c1cccc(C(=O)OCc2nc3sc(C)c(C)c3c(=O)[nH]2)c1 | inactive
74 | O=[N+]([O-])c1ccc2c3n([n+]([O-])c2c1)CCN=C3c1ccc(Cl)cc1 | inactive
75 | Cc1ccc(C(=O)c2c3ccc([N+](=O)[O-])cc3[n+]([O-])n2CCC(N)=O)cc1 | inactive
76 | CC(C)(C)c1ccc2c(c1)OC(C(=O)N/N=C/c1ccc([N+](=O)[O-])o1)CO2 (stereo unspecified) | inactive
77 | O=C(Nc1ccc2oc(-c3ccccc3F)nc2c1)c1ccc([N+](=O)[O-])o1 | inactive
78 | Cc1cc(N)ccc1N=Nc1c(C)n(C)n(-c2ccccc2)c1=O | inactive
79 | CC/C=C1/N=C2C(=O)N(C)C(=O)N=C2N(C)N1 | 3.29 µM (active)
80 | O=[N+]([O-])c1cccc(-n2nnnc2CNCc2ccccc2)c1 | inactive
81 | CCOC(=O)C1=C(C)N=c2s/c(=C\c3ccc(O)c([N+](=O)[O-])c3)c(=O)n2C1c1ccccc1OC (stereo unspecified) | inactive
82 | Cc1cc2ccccn2c1C(=O)c1ccc([N+](=O)[O-])cc1[N+](=O)[O-] | inactive
83 | CCCc1ccc(-c2cc(C(=O)N/N=C/c3ccc([N+](=O)[O-])o3)c3ccccc3n2)cc1 | 3.29 µM (active)
84 | C[C@@H]1CN([C@H](C)CO)C(=O)c2cc(NC(=O)Nc3ccc4c(c3)OCO4)ccc2O[C@H]1CN(C)Cc1ccncc1 | inactive
85 | COc1ccc(-n2nc([N+](=O)[O-])c(=NCCc3ccc(OC)c(OC)c3)n2O)cc1 | inactive
86 | O=C(NCc1ccco1)c1ccc([N+](=O)[O-])o1 | inactive
87 | Cc1ncc([N+](=O)[O-])n1CCOC(=O)c1ccccc1 | inactive
88 | O=[N+]([O-])c1ccc(-c2nc(C(Cl)Cl)c3ccccc3n2)cc1 | inactive
89 | O=C(N/N=C\c1ccc([N+](=O)[O-])o1)C1COc2ccccc2O1 (stereo unspecified) | inactive
90 | Cc1ccc(C2=NCCn3c2c2ccc(C(F)(F)F)cc2[n+]3[O-])cc1 | inactive
91 | O=C(Nc1nnc(SCC(=O)N2CCOCC2)s1)c1ccccc1Cl | 2.07 µM (active)
92 | COc1ccccc1-c1nnc(C2CCN(S(=O)(=O)c3cccc([N+](=O)[O-])c3)CC2)o1 | inactive
93 | O=C(COC(=O)c1ccccc1)Nc1ncc([N+](=O)[O-])s1 | inactive
94 | Cc1cnc([N+](=O)[O-])n1CCOC(=O)NC(=O)c1cccc(F)c1 | inactive
95 | Cc1[nH]n(S(=O)(=O)c2ccccc2)c(=O)c1N=Nc1cccc(Cl)c1 | inactive
96 | COCCn1c(C)cc(C(=O)COc2ccc(C)nc2[N+](=O)[O-])c1C | inactive
